Screens from PubChem BioAssay.
Rows were chosen to be rich in hits. Some 3.8% of all compounds tested hit in one or more screens of this group.
ELG1 DNA repair: qHTS screen for small molecules that inhibit ELG1-dependent DNA repair in human embryonic kidney (HEK293T) cells expressing luciferase-tagged ELG1 | HEK293T ELG1-luciferase reporter, luminescence, 16 h; DNA damage induced by 5-fluorouridine | Potency, µM (top dose mostly 46.1 µM), inactives show top-dose activity change, negative = inhibition, hits mostly inhibitors | hit rate 2.3% among 330,000; further: on the % scale 0 is the no-effect control and ±100 the full control effect; nearly all actives have a fitted effect of over 55% in size
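Reporter activity after DNA damage by 5-fluorouridine is monitored. Compound-treated cells incubate 16 hr at 37 °C, then ONE-Glo is added for 30 min before luminescence reading.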
A549 viability: Nrf2 qHTS screen for inhibitors: counterscreen for cytotoxicity. Potency, µM (highest dose often 46 µM), without a hit: at the highest dose activity change, negative = cytotoxicity, actives largely listed as inhibitors. A549 ARE-Fluc cells, CellTiter-Fluor viability, 18-24 h. hit rate 0.16% among 390,000. AID 504648, 2011; further: on the % scale 0 is the no-effect control and ±100 the full control effect
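A549 ARE_Fluc cells in 5% FBS OPTI-MEM were exposed to compounds in concentration-response for 18-24 h at 37 deg C. Viability was read by CellTiter-Fluor fluorescence (Ex 405/Em 525) after 30 min, before the luciferase read.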
Nrf2 inh: Nrf2 qHTS screen for inhibitors. Potency, µM (titrated, usually from 46 µM), for the others: at the top dose activity change, negative = inhibition, hits mostly inhibitors. hit rate 2.1% among 360,000. A549 ARE-Fluc reporter, luciferase luminescence, 18-24 h; further: on the % scale 0 is the no-effect control and ±100 the full control effect; nearly all actives have a fitted effect of over 60% in size
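Nrf2 activity is the BugLite luminescence, read 15 min after reagent at room temperature, following CellTiter-Fluor cytotoxicity readout (30 min, 37C). Compound titrations were applied for 18-24 h to 5000 A549 ARE_Fluc cells/well in 5% FBS OPTI-MEM.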
mIDH1 inhibitor: qHTS for Inhibitors of mutant isocitrate dehydrogenase 1 (IDH1): qHTS. Isocitrate dehydrogenase [NADP] cytoplasmic (Homo sapiens), O75874. IDH1-R132H enzyme, NADPH consumption, diaphorase/resazurin fluorescence. Potency, µM (titrated, usually from 76.6 µM), for inactives: at the highest dose activity change, negative = inhibition, most hits filed as inhibitors. hit rate 0.093% among 390,000. AID 602179, 2012; further: on the % scale 0 is the no-effect control and ±100 the full control effect; nearly all actives have a fitted effect of over 65% in size
Target sequence (O75874 whole entry R132H, stated change not applied): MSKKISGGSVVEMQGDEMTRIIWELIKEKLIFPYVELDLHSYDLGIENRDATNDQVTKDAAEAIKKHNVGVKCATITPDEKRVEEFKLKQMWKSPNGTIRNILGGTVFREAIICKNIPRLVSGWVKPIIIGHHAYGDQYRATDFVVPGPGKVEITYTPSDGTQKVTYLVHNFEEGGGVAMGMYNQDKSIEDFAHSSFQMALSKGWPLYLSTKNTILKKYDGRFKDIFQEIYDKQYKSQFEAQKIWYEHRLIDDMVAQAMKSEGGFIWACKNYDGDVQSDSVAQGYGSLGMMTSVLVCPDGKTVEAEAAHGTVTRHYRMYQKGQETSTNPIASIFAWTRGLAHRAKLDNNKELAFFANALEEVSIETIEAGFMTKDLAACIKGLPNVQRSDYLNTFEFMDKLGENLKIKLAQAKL
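IDH1-R132H (0.5 ug/mL) preincubated 30 min with compound, then NADPH (0.016 mM) and alpha-KG (2 mM) added; 80 min at RT, pH 7.5. Remaining NADPH coupled via diaphorase/resazurin to fluorescence (540/590 nm); concentration-response curves normalized to no-enzyme control.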
Nrf2 ARE act: qHTS of Nrf2 Activators; AREc32 ARE-luciferase reporter (MCF7-derived line), luminescence, 24 h; Potency, µM (highest dose often 46.1 µM), inactives show at the highest dose activation, actives largely listed as activators; hit rate 0.31% among 410,000; further: % of control where 0% means no effect; nearly all actives have a fitted effect of over 65% in size
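ARE-driven firefly luciferase activity in AREc32 cells measured after a 24 hr compound exposure at 37 deg C, using Steady-Glo reagent and a 30 min room-temperature hold.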
* = called active by the depositor; ? = inconclusive; · = not tested or not shown; ! = a repeat was not active; [ ] = dose if it differs, or a comment. The call rests on the fitted dose curve; in most records, active means well fitted curve in the direction sought with a large enough effect; inconclusive means small, poorly fitted or top-dose-only effect, or another doubt; inactive means no such curve, though single readings can be large; an effect the other way counts as inactive or inconclusive. Potency means the concentration at half of the fitted maximal effect.

SMILES	ELG1 DNA repair	A549 viability	Nrf2 inh	mIDH1 inhibitor	Nrf2 ARE act
CCN(CC)CCC(c1cc(OC)c(OC)c(OC)c1)c1c(OC)cc(OC)c2ccc(=O)oc12 (stereo not drawn)	4%	15µM*!	10%	-1%[38.3 µM]	10%
N#Cc1c2ccc(OCC(=O)NCc3ccco3)cc2n2ccccc12	-3%	0%	0%	0%	19%
COc1ccccc1N1CCN(Cc2ccc(-c3ccccc3[N+](=O)[O-])o2)CC1	-16%	-1%	23µM*	5%	9%
O=S1(=O)C=C(Sc2nnc(-c3ccccc3)o2)c2ccccc21	16µM*	?	?	-2%	?
O=C(Nc1cccnc1)c1ccc(COc2ccccc2Br)cc1	?	-27%	13µM*	3%	0%
C[C@@H]1CN([C@@H](C)CO)C(=O)CCCn2nncc2CO[C@H]1CN(C)C(=O)Nc1cccc(Oc2ccccn2)c1	·	·	·	-10%	-1%
Cc1cccc2sc(NNC(=O)c3cc(-c4cccs4)nc4ccccc34)nc12	?	?	23µM*	-4%	-1%
NC(=O)c1sc2nc3c(c(-c4ccco4)c2c1N)CCCC3	9.2µM*	18%	?	3%	-1%
O=C(OCC#CCSc1nnc(-c2cccc(F)c2)o1)c1ccc(F)cc1	·	2%	3%	·	·
O=C(CC1CCCC1)Nc1ccc(Cl)c(S(=O)(=O)N2CCOCC2)c1	21µM*	-9%	?	-11%	5%
COCCNC(=S)N1CCc2cc(OC)c(OC)cc2C1COc1ccc(C(C)C)cc1 (stereo not drawn)	9.2µM*	14%	-16%	4%	4%
CN1CCN(c2ncc3c(n2)CCN(Cc2ccccc2Cl)C3)CC1	·	9%	·	-7%	1%
Cc1ccc(C(=O)N2CCN(c3ccccc3)CC2)cc1S(=O)(=O)N1CCCC1	16µM*	-11%	21µM*	0%	2%
O=C(c1ccccc1)c1ccc(OCC(O)CN2CCN(S(=O)(=O)N3CCCCC3)CC2)cc1 (stereo not drawn)	18µM*	?	·	3%	4%
O=S(=O)(C/C(=C/CO)S(=O)(=O)c1ccccc1)c1ccccc1	?	16µM*	?	5%	?
COc1ccc(NC(=O)Cc2csc(COc3cccc(C)c3)n2)cc1OC	·	2%	23µM*	11%	0%
COc1ccc(/C=N/NC(=O)Nc2cccc3nsnc23)c(OC)c1	-4%	-7%	1%	4%	3%
COc1ccc(S(=O)(=O)N2CCCN(Cc3cccc(F)c3)CC2)cc1	-3%	5%	-12%	5%	3%
Cc1ccc(Cn2cc(CN3CC(N(C)C)CS3(=O)=O)nn2)cc1 (stereo not drawn)	·	·	·	·	0%
CC(=O)n1cc(N(C(=O)CCl)c2ccccc2)c2ccccc21	?	-8%	?	2%	?
COc1ccc(-n2ncc3c(=O)n(CC(=O)N4c5ccccc5CC4C)cnc32)cc1 (stereo not drawn)	?	?	8.2µM*	-6%	0%
Cc1nn(-c2ccccc2)c2nc(N)c(C#N)c(-c3ccc(F)cc3)c12	?	-5%	?	0%	0%
CCOc1cc(/C=C2/SC(=Nc3ccccc3)N(Cc3cccnc3)C2=O)ccc1OCC#N	18µM*	-18%	?	-7%	0%
COc1ccc(NC(=O)c2cc(C)cc(C)c2)cc1S(=O)(=O)N1CCCCC1	0%	-5%	-20%	-1%	0%
COC(=O)c1ccc(C2c3c(-c4ccc(Br)cc4)n[nH]c3C(=O)N2c2ccc(Cl)cc2)cc1 (stereo not drawn)	·	-17%	?	-12%	-1%
SMILES	ELG1 DNA repair	A549 viability	Nrf2 inh	mIDH1 inhibitor	Nrf2 ARE act
CCCC1=Nc2cc(C(=O)NC3CCCCC3)ccc2Sc2ccc(C)cc21	·	?	·	37%	-1%
O=C(COc1ccc(Br)cc1CO)Nc1ccc(S(=O)(=O)N2CCCCC2)cc1	18µM*	-4%	?	0%	0%
C=CCn1c(SCc2nc3c(c(=O)[nH]c(=O)n3CCCC)n2CCC)nnc1-c1ccccc1	18µM*	2%	-6%	0%	0%
Cc1ccc(NC(=O)C2CCN(S(=O)(=O)c3ccc(F)cc3)CC2)cc1	-5%	-1%	-33%	-3%	0%
O=C1N/C(=N\N=C\c2ccccn2)SC1Cc1cccc(SC(F)F)c1 (stereo not drawn)	-22%	-19%	16µM*	1%	-1%
Nc1ncc(-c2ccccc2)c(-c2ccc(OCc3ccccc3)cc2O)n1	0%	-15%	23µM*	-6%	0%
COc1ccc(NC(=O)CN2C(=O)c3cccnc3Sc3ccccc32)cc1OC	·	-4%	26%	-14%	8%
CC(=C/c1ccccc1)/C=N/NC(=O)c1cnccn1	?	-6%	12%	-8%	0%
COc1ccc(C(=O)NCC(c2ccc3c(c2)OCO3)N2CCOCC2)cc1OC (stereo not drawn)	·	2%	·	-7%	-1%
CCOc1ccc(NC(=O)Nc2cccn(Cc3ccccc3)c2=O)cc1	?	?	9.2µM*	5%	5%
Cc1cc2ccccc2n2c(SCC(=O)Nc3ccc(S(=O)(=O)N4CCC(C)CC4)cc3)nnc12	26µM*	1%	?	-9%	0%
O=S(=O)(/C=C/c1ccccc1)Oc1ccccc1	-5%	-5%	-15%	0%	13µM*
COc1cccc(NC(=O)c2cc3c(=O)n(Cc4cccnc4)ccc3nc2C)c1	·	6%	-13%	-11%	10%
COc1ccc(S(=O)(=O)Nc2ccc3c(c2)OCCO3)cc1OC	?	5%	-23%	-3%	0%
CC(C)c1cccc(C(C)C)c1NC(=O)CN1C(=O)NC2(CCCCCCC2)C1=O	15%	-7%	2%	15%	-1%
Cc1ccc(C)c(S(=O)(=O)N2CCN(C(=O)c3cccn3C)CC2)c1	2%	4%	-12%	0%	0%
O=C(NC(=S)Nc1ccccc1Br)c1ccco1	?	8%	?	0%	14µM*
CC1(C)CC(=O)c2cc(N=C/C(C(=O)c3ccccc3)=C(\O)c3ccccc3)c(=O)oc2C1	?	2%	11%	0%	11µM*
